Assay outcomes as filed in PubChem.
DAX1 inh-1 – DAX1 (NR0B1) inhibitors on StAR promoter, primary screen, cell-based, luminescence, SF-1 (NR5A1), full-length DAX-1; HEK293T StAR-luciferase reporter, SF-1/DAX-1 repression relief; 370,000 compounds, 1.1% hits; inhibition, % at 6.8 µM;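 active = inhibition above the mean over all tested compounds plus 3 SD, cut at about 3.6% in these data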;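 note: 0% = DAX-1 cells with DMSO and 100% = cells lacking DAX-1 with DMSO; higher inhibition means more luminescence from relief of DAX-1 repression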
hcDAF-12 act – H. contortus DAF-12 nuclear receptor activators, primary screen, cell-based, luminescence, HEK293, lit1-tk-luc reporter | AID 652067, 2013 | HEK293 hcDAF-12 lit1-tk-luc reporter; 0% DMSO, 100% Δ7-dafachronic acid | activation, % at 6.8 µM | 370,000 compounds, 1.4% hits;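 active = activation above the mean of all tested compounds plus 3 SD, cut at about 5.5% in these data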;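 note: 100% = response to 3 µM Δ7-dafachronic acid high control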
ssDAF-12 act – S. stercoralis DAF-12 nuclear receptor activators, primary screen, cell-based, luminescence, HEK293, GRIP1 co-expression, lit1-tk-luc. HEK293 ssDAF-12/GRIP1 lit1-tk-luc reporter; % of 3 µM dafachronic acid response. activation, % at 6.8 µM. 370,000 compounds, 1% hits. AID 652126, 2013;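 active = activation above the mean over all tested compounds plus 3 SD, cut at about 0.9% in these data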;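 note: 0% = DMSO-only wells and 100% = 3 µM delta7-dafachronic acid wells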
hgDAF-12 ag – H. glycines DAF-12 receptor agonists, primary screen, cell-based, luminescence, HEK293, GAL4 fusion, UAS-luciferase; HEK293 GAL4-hgDAF12 UAS-luciferase reporter, agonist luminescence; normalized to butyrate control; activation, % at 6.8 µM; 370,000 compounds, 1.8% hits; AID 687014, 2013;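 active = activation above a cutoff set at the mean of all screened compounds plus 3 SD, cut at about 10% in these data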;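 note: 0% = DMSO wells and 100% = sodium butyrate wells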
DAX1 inh-2 – DAX1 (NR0B1) inhibitors, primary screen, cell-based, HEK293, Gal4-DAX1, luciferase luminescence. HEK293 Gal4-DAX1 luciferase reporter. inhibition, % at 6.75 µM. 340,000 compounds, 0.99% hits. AID 504766, 2011;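 active = inhibition above the mean over all tested compounds plus 3 SD, cut at about 4.2% in these data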;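 note: 0% = DAX1-transfected cells with DMSO and 100% = empty-vector control cells with DMSO; inhibition shows as a rise in luminescence from relieved DAX1 repression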
Target sequence (P51843 207-470 limits assumed): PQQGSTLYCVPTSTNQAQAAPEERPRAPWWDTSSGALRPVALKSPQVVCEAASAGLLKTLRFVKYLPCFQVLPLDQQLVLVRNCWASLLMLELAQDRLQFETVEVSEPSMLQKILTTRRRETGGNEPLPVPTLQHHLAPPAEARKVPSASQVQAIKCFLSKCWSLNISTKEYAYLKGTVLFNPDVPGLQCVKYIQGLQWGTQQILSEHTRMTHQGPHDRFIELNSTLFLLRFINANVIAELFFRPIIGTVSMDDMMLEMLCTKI
* hit, by the source's call; x = no result given; ! = a repeat was not active. Most compounds without a hit are left out; they make up all but 4.1% or so of the library.

SMILES	DAX1 inh-1	hcDAF-12 act	ssDAF-12 act	hgDAF-12 ag	DAX1 inh-2
COC(=O)C1CN(Cc2ccc(OC)cc2)CCS(=O)(=O)N1Cc1ccccc1 (centres undefined)	0	0	-1	-1	x
O=C(Nc1ccc2c(c1)OCO2)c1ccc2sc([C@@H]3O[C@H](CO)[C@@H](O)[C@H]3O)nc2c1	1	0	-1	3	x
CCCCn1c(N)c(N(CC(C)C)C(=O)c2ccc(F)c(S(=O)(=O)N3CCOCC3)c2)c(=O)[nH]c1=O	1	0	-1	-1	-1
Fc1ccc(NC(=S)N2CCc3ccccc3C2)c(F)c1	1	3	0	1	5.6*
N#C/C(=C(/O)CCl)c1nc2ccccc2[nH]1	-2	5	1.0*	-6	-1
CN(C)c1ccc(-c2csc(C(O)(c3ccccc3)C(F)(F)F)n2)cc1 (centres undefined)	0	1	0	-1	x
CCOc1cc(NC(=S)NCC2CCCO2)c(OCC)cc1NC(=O)c1cccc(C)c1 (centres undefined)	0	-1	-1	0	2
CC(=O)Nc1ccc(-c2cc3ccccc3o2)cc1	3	5	0.9*	10	4.5*
NC(=O)[C@@H]1CCCN1C(=O)c1ccc2oc(CCc3ccccc3)nc2c1	3.6*	0	-1	5	1
Nc1ccc2nc(SCC(=O)c3ccccc3)sc2c1	-1	2	1.3*	4	-1
COc1cccc(NC(=O)N2CC[C@@H]3[C@H]2c2cc(-c4cccc(C#N)c4)ccc2N(C)[C@@H]3CO)c1	-3	-3	-2	-3	x
O=C(c1cc2c(c(-c3cccc(-c4ccncc4)c3)n1)[C@@H](CCO)N(C(=O)c1ccc3c(c1)OCO3)C2)N1CCOCC1	3.7*	3	0	8	x
COc1ccc(/C=C/C(=O)NC(=S)N2CCN(c3ccccc3OC)CC2)cc1	1	2	-1	0	5.5*
COc1ccc(/C=C2/SC(=O)N(CCNC(=O)C3CC(=O)N(Cc4ccccc4)C3)C2=O)cc1 (centres undefined)	1	0	-1	4	-1
COC(=O)[C@]12C[C@H](CC(=O)NCc3ccc(OC)c(OC)c3)C(=O)N(Cc3ccccc3)C1=C[C@H](COCc1ccccc1)O[C@@H]2C	-2	-3	-1	-4	x
Cc1cc(C)c2oc(C(=O)N(Cc3ccccc3)c3ccccn3)cc(=O)c2c1	0	-2	-1	-3	6.3*
CCOC(=O)c1n[nH]c2ccccc12	0	0	-2	1	0
COc1ccccc1/C=C/C(=O)OCC(=O)N1CCCCC1	0	1	-1	4	1
Cc1cc(NC(=O)CSc2nc(C(C)C)nc3sc4c(c23)CCCC4)no1	1	0	1.3*	2	0
CC(=O)c1ccc(NC(=O)Nc2ccccc2)cc1	3.6*	4	0	13*	-1
O=C(NC1CCCCN(Cc2cccc(C(F)(F)F)c2)C1=O)C1C2CC3CC(C2)CC1C3 (centres undefined)	-2	-2	-2	0	x
CCN(C[C@H]1N[C@@](Cc2ccccc2)(C(=O)OC)[C@H]2C(=O)N(C)C(=O)[C@@H]12)C(=O)c1ccc(F)cc1	2	-1	-1	-2	0
C=CCc1cccc(CNc2nc3ccccc3n2CCC)c1O	-1	-3	-1	0	4.7*
Cc1cc(NC(=O)c2cc(-c3ccc(C)s3)nc3ccccc23)no1	-1	1	1.7*	3	1
O=c1n(Cc2ccccc2Cl)nc2n1-c1ccccc1SC2	1	-1	-2	8	4.9*
CCN(C)C1CN(Cc2cn(Cc3ccc(C(F)(F)F)cc3)nn2)S(=O)(=O)C1 (centres undefined)	4.1*	1	-1	-2	x
O=C(CC[C@H]1O[C@@H](n2ccc(=O)[nH]c2=O)[C@H](O)[C@@H]1O)N[C@H](Cc1ccccc1)C(=O)NCc1ccccc1	-2	2	-1	5	x
N#Cc1ccc(CSc2nnc3[nH]c(=O)cc(N)n23)cc1	0	-2	-1	-1	0
Fc1cccc(NCc2cn3ccccc3n2)c1	4	4	1	11*	1
CCCCNc1c(-c2ccc(-c3cccc(Cl)c3)cc2)nc2ccccn12	2	1	0	11*!	1
